Laboratory results from PubChem BioAssay (EPA / NIEHS).
Inconclusive results are not listed. Active and inactive are the calls of the source. The calls were made as follows, unless noted: active = hit-call score of the fitted dose curve at least 0.9, where 1 is the maximum; inactive = score below 0.9.

What was measured:
[1] = target: Hepatocyte nuclear factor 4-alpha (Homo sapiens) (UniProt P41235); assay: ATG_HNF4a_TRANS: Attagene TRANS-FACTORIAL HepG2 Assay for human Hepatocyte Nuclear Factor 4 alpha (HNF4a) (AID 2282982; active = hit-call score of the fitted dose curve at least 0.9, where 1 is the maximum); settings: HepG2 HNF4a transactivation reporter, mRNA readout
Chain of Hepatocyte nuclear factor 4-alpha (Homo sapiens) (P41235 whole entry, looked up, the tested form may be a part): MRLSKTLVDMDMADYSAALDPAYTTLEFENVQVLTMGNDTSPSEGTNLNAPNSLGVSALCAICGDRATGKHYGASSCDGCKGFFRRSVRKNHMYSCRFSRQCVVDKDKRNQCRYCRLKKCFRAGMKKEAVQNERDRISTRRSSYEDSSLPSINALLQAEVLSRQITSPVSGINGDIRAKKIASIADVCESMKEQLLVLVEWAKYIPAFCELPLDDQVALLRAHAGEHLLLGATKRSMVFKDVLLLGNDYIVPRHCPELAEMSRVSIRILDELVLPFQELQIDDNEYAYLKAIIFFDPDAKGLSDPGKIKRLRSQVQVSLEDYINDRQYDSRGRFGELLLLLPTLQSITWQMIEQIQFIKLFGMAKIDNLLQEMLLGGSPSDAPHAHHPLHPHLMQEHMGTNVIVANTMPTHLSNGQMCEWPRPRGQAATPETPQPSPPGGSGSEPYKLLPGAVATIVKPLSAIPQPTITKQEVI
Procedure, shortened: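 Endpoint reflects transcriptional activation of a GAL4-UAS reporter by an HNF4a-GAL4 chimera in transfected HepG2 cells, 24 h post-dosing. Fluorescence from RT-PCR products separated by capillary electrophoresis; DMSO baseline.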

[2] = ATG_M_06_TRANS: Attagene TRANS-FACTORIAL HepG2 Assay for M06 Transcription Factor (Internal Marker) (AID 2282983; active = hit-call score of the fitted dose curve at least 0.9, where 1 is the maximum); settings: HepG2 Attagene TRANS M06 internal marker reporter
Procedure, shortened: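 In this multiplexed HepG2 system, compounds are incubated 24 h with cells carrying GAL4-UAS reporter units. Reporter RNA is amplified and resolved by capillary electrophoresis, and induction is scored against DMSO.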

[3] = target: Nuclear receptor subfamily 4 group A member 2 (Homo sapiens) (UniProt P43354); assay: ATG_NURR1_TRANS: Attagene TRANS-FACTORIAL HepG2 Assay for human Nuclear Receptor Related Protein 1 (NURR1) (AID 2282985; active = hit-call score of the fitted dose curve at least 0.9, where 1 is the maximum); settings: HepG2 Attagene TRANS reporter, mRNA readout
Chain of Nuclear receptor subfamily 4 group A member 2 (Homo sapiens) (P43354 whole entry, looked up): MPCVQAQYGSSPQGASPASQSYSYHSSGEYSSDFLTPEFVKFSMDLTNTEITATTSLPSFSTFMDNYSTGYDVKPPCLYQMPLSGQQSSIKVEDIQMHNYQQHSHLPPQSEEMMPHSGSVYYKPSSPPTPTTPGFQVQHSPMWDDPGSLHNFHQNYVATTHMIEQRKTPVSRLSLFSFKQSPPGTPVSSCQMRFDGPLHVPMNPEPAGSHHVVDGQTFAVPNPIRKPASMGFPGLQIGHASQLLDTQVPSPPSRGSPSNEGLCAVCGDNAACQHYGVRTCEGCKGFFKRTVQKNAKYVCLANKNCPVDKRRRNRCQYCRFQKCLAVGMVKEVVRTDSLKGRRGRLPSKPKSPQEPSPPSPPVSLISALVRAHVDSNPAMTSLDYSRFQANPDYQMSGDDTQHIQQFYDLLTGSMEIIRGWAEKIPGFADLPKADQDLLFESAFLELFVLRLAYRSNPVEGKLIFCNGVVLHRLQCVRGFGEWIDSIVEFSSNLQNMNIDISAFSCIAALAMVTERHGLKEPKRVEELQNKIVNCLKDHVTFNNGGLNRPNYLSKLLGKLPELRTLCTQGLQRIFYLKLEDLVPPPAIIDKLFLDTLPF
Procedure, shortened: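 Endpoint: reporter mRNA increase relative to DMSO. HepG2 cells transfected with reporter units, treated 24 h; RNA processed by RT-PCR, labelling, HpaI digestion and capillary electrophoresis.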

[4] = target: Transcriptional activator Myb (Homo sapiens) (UniProt P10242); assay: ATG_Myb_CIS: Attagene CIS-FACTORIAL HepG2 Assay for human Myeloblastosis (Myb) Proto-Oncogene Transcription Factor (AID 2282986); settings: HepG2 Attagene CIS-FACTORIAL Myb reporter transcription; actives raise or lower the signal
Chain of Transcriptional activator Myb (Homo sapiens) (P10242 whole entry, looked up): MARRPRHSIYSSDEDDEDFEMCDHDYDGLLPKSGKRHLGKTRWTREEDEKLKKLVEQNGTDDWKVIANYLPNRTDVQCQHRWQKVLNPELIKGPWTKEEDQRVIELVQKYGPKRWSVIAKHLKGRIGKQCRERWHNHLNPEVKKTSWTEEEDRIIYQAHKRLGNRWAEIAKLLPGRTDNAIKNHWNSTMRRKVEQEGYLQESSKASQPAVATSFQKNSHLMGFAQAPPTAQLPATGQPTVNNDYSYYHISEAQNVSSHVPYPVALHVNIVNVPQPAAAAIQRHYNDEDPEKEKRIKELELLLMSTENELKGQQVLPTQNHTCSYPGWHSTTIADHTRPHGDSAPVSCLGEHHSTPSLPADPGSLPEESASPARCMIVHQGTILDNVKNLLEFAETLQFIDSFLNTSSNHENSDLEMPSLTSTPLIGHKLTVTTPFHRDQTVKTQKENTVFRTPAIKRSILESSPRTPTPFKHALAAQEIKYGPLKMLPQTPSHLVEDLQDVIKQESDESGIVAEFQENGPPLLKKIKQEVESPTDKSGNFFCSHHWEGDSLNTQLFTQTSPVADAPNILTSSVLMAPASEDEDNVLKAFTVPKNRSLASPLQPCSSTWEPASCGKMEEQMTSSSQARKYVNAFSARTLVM
Procedure, shortened: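 Transiently transfected HepG2 cells carrying a multiplexed cis-promoter reporter set report endogenous Myb activity after 24 h compound exposure. Reporter mRNA is read by RT-PCR with capillary electrophoresis of fluorescent products, fitted bidirectionally against DMSO.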

[5] = target: Nuclear respiratory factor 1 (Homo sapiens) (UniProt Q16656); assay: ATG_NRF1_CIS: Attagene CIS-FACTORIAL HepG2 Assay for human Nuclear Respiratory Factor 1 (NRF1) Orphan Gene (AID 2282987); settings: HepG2 NRF1 cis-element reporter, Attagene multiplex; actives raise or lower the signal
Chain of Nuclear respiratory factor 1 (Homo sapiens) (Q16656 whole entry, looked up): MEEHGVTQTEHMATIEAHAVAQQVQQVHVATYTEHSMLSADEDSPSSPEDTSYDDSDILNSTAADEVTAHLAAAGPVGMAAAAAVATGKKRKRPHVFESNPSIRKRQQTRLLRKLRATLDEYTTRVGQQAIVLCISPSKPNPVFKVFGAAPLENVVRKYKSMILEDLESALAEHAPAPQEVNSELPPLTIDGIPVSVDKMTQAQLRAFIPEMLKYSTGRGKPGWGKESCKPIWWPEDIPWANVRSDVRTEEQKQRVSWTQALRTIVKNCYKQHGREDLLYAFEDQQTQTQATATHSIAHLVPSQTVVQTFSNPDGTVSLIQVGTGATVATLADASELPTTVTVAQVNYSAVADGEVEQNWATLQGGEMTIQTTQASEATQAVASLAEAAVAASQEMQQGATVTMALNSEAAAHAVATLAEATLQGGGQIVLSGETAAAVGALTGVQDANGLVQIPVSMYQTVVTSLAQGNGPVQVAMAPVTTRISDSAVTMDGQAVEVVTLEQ
Procedure, shortened: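 HepG2 cells transiently transfected with multiple cis-regulated reporter units, exposed 24 h. Reporter mRNAs measured by RT-PCR, fluorescent labelling, HpaI digestion and capillary electrophoresis; bidirectional fitting against DMSO.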

[6] = ATG_NFI_CIS: Attagene CIS-FACTORIAL HepG2 Assay for human Nuclear Factor I (NFI) (AID 2282989); settings: HepG2 cis-regulatory reporter, NFI response element transcription; actives raise or lower the signal
Procedure, shortened: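 Reporter transcription driven by endogenous transcription factors in HepG2 cells; 24 h treatment. Quantitation by labelled RT-PCR fragments on capillary electrophoresis, gain- or loss-of-signal relative to DMSO.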

[7] = target: Myc proto-oncogene protein (Homo sapiens) (UniProt P01106); assay: ATG_Myc_CIS: Attagene CIS-FACTORIAL HepG2 Assay for human Myelocytomatosis (Myc) Proto-Oncogene Transcription Factor (AID 2282990); settings: HepG2, Attagene cis-reporter transcription factor activity; actives raise or lower the signal
Chain of Myc proto-oncogene protein (Homo sapiens) (P01106 whole entry, looked up): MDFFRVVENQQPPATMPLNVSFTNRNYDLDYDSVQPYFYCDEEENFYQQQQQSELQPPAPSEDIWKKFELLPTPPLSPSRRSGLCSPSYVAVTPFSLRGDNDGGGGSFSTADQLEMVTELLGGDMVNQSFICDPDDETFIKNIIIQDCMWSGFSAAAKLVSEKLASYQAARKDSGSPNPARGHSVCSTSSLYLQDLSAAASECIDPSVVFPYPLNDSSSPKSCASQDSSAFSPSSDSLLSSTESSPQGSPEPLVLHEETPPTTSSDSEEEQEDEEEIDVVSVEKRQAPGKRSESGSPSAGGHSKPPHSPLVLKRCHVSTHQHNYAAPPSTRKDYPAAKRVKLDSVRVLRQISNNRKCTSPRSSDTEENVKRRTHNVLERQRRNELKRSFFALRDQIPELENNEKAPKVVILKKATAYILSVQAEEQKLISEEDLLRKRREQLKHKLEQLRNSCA
Procedure, shortened: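 Transiently transfected HepG2 cells bearing cis-promoter reporter units for endogenous transcription factors; 24 h exposure. Reporter mRNA measured by RT-PCR, 6-FAM primer extension, HpaI cut and capillary electrophoresis; bidirectional fit relative to DMSO.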

[8] = ATG_NF_kB_CIS: Attagene CIS-FACTORIAL HepG2 Assay for human Nuclear Factor Kappa B (NF-kB) (AID 2282991); settings: HepG2 Attagene cis-factorial NF-kB reporter mRNA; actives raise or lower the signal
Procedure, shortened: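 HepG2 cells transfected with cis-promoter-driven reporter units, so endogenous transcription factor activity is measured. Reporter mRNA quantified 24 h after dosing by RT-PCR and capillary electrophoresis, with bidirectional fitting against DMSO.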

[9] = ATG_NRF2_ARE_CIS: Attagene CIS-FACTORIAL HepG2 Assay for human Nuclear Factor Erythroid 2 Related Factor 2 (NFR2) response to Antioxidant Response Elements (ARE) (AID 2282992); settings: HepG2 Attagene ARE/NRF2 reporter, transcription factor activity; actives raise or lower the signal
Procedure, shortened: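 Endogenous transcription factor activity read out as reporter transcript levels (RT-PCR plus capillary electrophoresis, fluorescence) in transiently transfected HepG2 cells. Measured at 24 h after dosing; gain or loss of signal fitted versus DMSO.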

[10] = ATG_Oct_MLP_CIS: Attagene CIS-FACTORIAL HepG2 Assay for human Octamer-Binding Transcription Factor (Oct) (AID 2282993); settings: HepG2 Attagene cis-factorial Oct reporter, mRNA; actives raise or lower the signal
Procedure, shortened: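 Transfected HepG2 cells, 24 h treatment. Reporter mRNA quantified by RT-PCR–capillary electrophoresis; bidirectional fitting against DMSO.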

[11] = target: Cellular tumor antigen p53 (Homo sapiens) (UniProt P04637); assay: ATG_p53_CIS: Attagene CIS-FACTORIAL HepG2 Assay for human p53 Transcription Factor (AID 2282994); settings: HepG2 p53 cis-element reporter, Attagene mRNA; actives raise or lower the signal
Chain of Cellular tumor antigen p53 (Homo sapiens) (P04637 whole entry, looked up): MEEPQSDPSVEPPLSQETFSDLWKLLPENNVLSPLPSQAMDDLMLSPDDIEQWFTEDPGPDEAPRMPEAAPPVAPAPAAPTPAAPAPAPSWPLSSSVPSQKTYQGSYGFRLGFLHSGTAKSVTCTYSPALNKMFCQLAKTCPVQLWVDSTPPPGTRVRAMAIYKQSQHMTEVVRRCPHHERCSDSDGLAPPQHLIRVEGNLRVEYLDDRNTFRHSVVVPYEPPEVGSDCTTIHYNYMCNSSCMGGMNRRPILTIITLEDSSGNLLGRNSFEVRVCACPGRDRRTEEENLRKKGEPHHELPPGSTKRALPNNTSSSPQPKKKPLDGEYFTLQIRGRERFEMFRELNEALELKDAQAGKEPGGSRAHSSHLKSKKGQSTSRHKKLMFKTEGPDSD
Procedure, shortened: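 Endogenous p53 activity read in transiently transfected HepG2 from a cis-element-driven reporter transcript after 24 h exposure. RNA reverse-transcribed, PCR-amplified, fluorescently labelled and sized by capillary electrophoresis; gain or loss fitted against DMSO baseline.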

[12] = BSK_3C_TissueFactor: BioMAP Diversity Plus: 3C Assay for Tissue Factor Biomarker Activity (AID 2282997); settings: BioMAP 3C HUVEC, tissue factor biomarker readout; actives raise or lower the signal
Procedure, shortened: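 Readout: Tissue Factor ELISA. Cells: human primary umbilical vein endothelium. Time: 24 h after dosing. Analysis: bidirectional fit, DMSO baseline.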

[13] = BSK_3C_uPAR: BioMAP Diversity Plus: 3C Assay for Urokinase-type plasminogen activator receptor (uPAR) Biomarker Activity (AID 2282998); settings: BioMAP 3C HUVEC, uPAR biomarker ELISA; actives raise or lower the signal
Procedure, shortened: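 Readout: ELISA for surface uPAR. System: human umbilical vein endothelial primary cells, 24 h after chemical exposure. Analysis: bidirectional fit, DMSO baseline.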

[14] = BSK_3C_VCAM1: BioMAP Diversity Plus: 3C Assay for Vascular cell adhesion molecule 1 (VCAM1) Biomarker Activity (AID 2282999); settings: BioMAP 3C HUVEC, VCAM1 ELISA, cytokine-stimulated; actives raise or lower the signal
Procedure, shortened: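 HUVEC primary cells, 24 h compound exposure; VCAM-1 by ELISA; gain/loss of signal fitted bidirectionally vs DMSO baseline.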

[15] = ATG_M_32_TRANS: Attagene TRANS-FACTORIAL HepG2 Assay for M32 Transcription Factor (Internal Marker) (AID 2282984; active = hit-call score of the fitted dose curve at least 0.9, where 1 is the maximum;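 also: transcript level of a background control reporter unit measured by RT-PCR and capillary electrophoresis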); settings: HepG2 Attagene TRANS M32 internal marker reporter
Procedure, shortened: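 Internal-marker readout from a multiplexed transcription reporter panel. HepG2 cells were transfected with GAL4-UAS reporter units, treated 24 hours, and reporter transcript levels determined by fluorescence after RT-PCR and capillary separation.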

[16] = target: Bile acid receptor (Homo sapiens) (UniProt Q96RI1); assay: ATG_FXR_TRANS: Attagene TRANS-FACTORIAL HepG2 Assay for Farnesoid X Receptor (FXR) (AID 2282979; active = hit-call score of the fitted dose curve at least 0.9, where 1 is the maximum;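 also: hits raise reporter mRNA above DMSO so AC50 marks FXR activation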); settings: HepG2 Attagene TRANS FXR-GAL4 reporter transcription
Chain of Bile acid receptor (Homo sapiens) (Q96RI1 whole entry, looked up, the tested form may be a part): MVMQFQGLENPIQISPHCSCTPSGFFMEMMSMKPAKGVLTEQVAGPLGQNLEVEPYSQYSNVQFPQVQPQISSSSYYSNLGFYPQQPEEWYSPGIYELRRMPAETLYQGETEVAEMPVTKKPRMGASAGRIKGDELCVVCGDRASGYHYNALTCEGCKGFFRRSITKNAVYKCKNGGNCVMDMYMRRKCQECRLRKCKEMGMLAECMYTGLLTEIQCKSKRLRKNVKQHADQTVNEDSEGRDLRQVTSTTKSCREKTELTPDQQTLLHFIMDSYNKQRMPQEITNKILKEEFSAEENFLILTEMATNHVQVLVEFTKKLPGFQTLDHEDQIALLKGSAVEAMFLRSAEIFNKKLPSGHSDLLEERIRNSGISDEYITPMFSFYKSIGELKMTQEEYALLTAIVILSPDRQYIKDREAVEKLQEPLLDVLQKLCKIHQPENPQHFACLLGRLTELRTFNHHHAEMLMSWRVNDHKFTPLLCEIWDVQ
Procedure, shortened: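 HepG2 cells transiently transfected with reporter constructs in which a chimeric FXR-GAL4 protein drives a GAL4-UAS reporter; 24 h compound exposure. Reporter mRNA measured by RT-PCR, FAM labelling, HpaI digestion and capillary electrophoresis; gain-of-signal versus DMSO.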

[17] = target: Oxysterols receptor LXR-beta (Homo sapiens) (UniProt P55055); assay: ATG_LXRb_TRANS: Attagene TRANS-FACTORIAL HepG2 Assay for human Liver X Receptor beta (LXRb) (AID 2282981; active = hit-call score of the fitted dose curve at least 0.9, where 1 is the maximum); settings: HepG2 Attagene TRANS GAL4-LXRb reporter, mRNA
Chain of Oxysterols receptor LXR-beta (Homo sapiens) (P55055 whole entry, looked up, the tested form may be a part): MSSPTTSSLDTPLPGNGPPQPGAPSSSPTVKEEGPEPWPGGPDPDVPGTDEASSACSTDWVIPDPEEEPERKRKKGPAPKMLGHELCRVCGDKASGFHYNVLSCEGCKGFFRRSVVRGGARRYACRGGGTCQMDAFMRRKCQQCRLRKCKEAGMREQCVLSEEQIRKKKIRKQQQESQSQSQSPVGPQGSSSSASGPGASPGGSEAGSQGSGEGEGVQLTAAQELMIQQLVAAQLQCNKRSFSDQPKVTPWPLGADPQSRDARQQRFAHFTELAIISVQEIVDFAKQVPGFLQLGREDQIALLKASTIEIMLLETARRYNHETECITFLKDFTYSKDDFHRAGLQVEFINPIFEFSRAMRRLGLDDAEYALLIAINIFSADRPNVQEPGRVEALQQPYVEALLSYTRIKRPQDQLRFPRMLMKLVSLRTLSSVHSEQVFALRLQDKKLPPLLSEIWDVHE
Procedure, shortened: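 Multiplexed reporter assay, HepG2, 24 h dosing. Fluorescence of labelled RT-PCR products after capillary electrophoresis gives transcript level; positive fitting direction relative to DMSO.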

[18] = target: Oxysterols receptor LXR-alpha (Homo sapiens) (UniProt Q13133); assay: ATG_LXRa_TRANS: Attagene TRANS-FACTORIAL HepG2 Assay for human Liver X Receptor alpha (LXRa) (AID 2282980; active = hit-call score of the fitted dose curve at least 0.9, where 1 is the maximum); settings: HepG2 Attagene TRANS reporter, LXRa transactivation
Chain of Oxysterols receptor LXR-alpha (Homo sapiens) (Q13133 whole entry, looked up, the tested form may be a part): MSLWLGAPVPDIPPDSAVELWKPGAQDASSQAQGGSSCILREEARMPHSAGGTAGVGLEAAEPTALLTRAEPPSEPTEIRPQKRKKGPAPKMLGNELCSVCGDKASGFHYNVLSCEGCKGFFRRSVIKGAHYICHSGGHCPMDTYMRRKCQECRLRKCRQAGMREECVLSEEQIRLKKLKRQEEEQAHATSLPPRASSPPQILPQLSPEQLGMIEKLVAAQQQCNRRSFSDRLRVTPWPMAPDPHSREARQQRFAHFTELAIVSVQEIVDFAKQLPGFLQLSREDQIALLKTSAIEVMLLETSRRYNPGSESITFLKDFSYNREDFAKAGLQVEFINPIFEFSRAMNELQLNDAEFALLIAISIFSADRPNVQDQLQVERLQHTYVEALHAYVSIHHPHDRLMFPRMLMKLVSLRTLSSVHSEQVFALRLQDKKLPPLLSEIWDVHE
Procedure, shortened: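 HepG2 cells were transiently transfected with multiplexed reporter units driven by chimeric LXRa–GAL4 fusion proteins, then dosed for 24 h. Reporter mRNA was quantified by RT-PCR, fluorescent labelling and capillary electrophoresis; gain of signal fitted against DMSO baseline.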

Measured: AC50

NC(O)(C(F)(F)F)C(F)(F)F
not listed: [15] | [16] | [17] | [18]
inactive: all other assays above

O=C1C=CC(=O)N1c1ccccc1
active: [9] 53.8 µM
not listed: [12] | [13] | [14] | [16] | [17] | [18]
inactive: all other assays above

Cc1cnccn1
not listed: [2] | [3] | [16] | [17] | [18]
inactive: all other assays above

CCCCOC(=O)[C@H](C)O
not listed: [2] | [12] | [13] | [14] | [16] | [17] | [18]
inactive: all other assays above

O=C(c1ccccc1)c1ccc(Cl)cc1
active: [9] 132 µM
not listed: [1] | [12] | [13] | [14] | [17] | [18]
inactive: all other assays above

Cc1ccc(O)cn1
not listed: [2] | [12] | [13] | [14] | [17] | [18]
inactive: all other assays above

NC(=O)C(F)(F)C(F)(F)C(F)(F)C(F)(F)C(N)=O
not listed: [3] | [15] | [16] | [17] | [18]
inactive: all other assays above

c1ccc(C[P+](c2ccccc2)(c2ccccc2)c2ccccc2)cc1
active: [9] 55.7 µM
not listed: [1] | [2] | [12] | [13] | [14] | [18]
inactive: all other assays above

CC(C)=CCCC(C)O (stereo unspecified)
inactive: [16] | [2] | [4] | [5] | [6] | [7] | [8] | [9] | [10] | [11]

N#Cc1ccccc1O
inactive: [16] | [2] | [3] | [4] | [5] | [6] | [7] | [8] | [9] | [10]

Nc1cccnc1N
active: [9] 17.9 µM
inactive: [16] | [4] | [5] | [6] | [7] | [8] | [10] | [11]

CCn1c2ccccc2c2ccccc21
active: [6] 152 µM | [9] 157 µM | [10] 100 µM
not listed: [12] | [13] | [14] | [17] | [18]
inactive: all other assays above

CCc1cc(Cc2cc(CC)c(N)c(CC)c2)cc(CC)c1N
active: [6] 53.4 µM | [7] 57.3 µM | [9] 1.62 µM | [10] 41.9 µM | [11] 27.2 µM
not listed: [12] | [13] | [14] | [17] | [18]
inactive: all other assays above

O=c1[nH]cccc1O
not listed: [1] | [12] | [13] | [14] | [16]
inactive: all other assays above

CCCCC(CC)COC(=O)c1ccc(N(C)C)cc1 (stereo unspecified)
active: [9] 27.4 µM
not listed: [12] | [13] | [14] | [17] | [18]
inactive: all other assays above

NCC(F)(F)C(F)(F)C(F)(F)C(F)(F)C(F)(F)C(F)(F)F
not listed: [1] | [3] | [13] | [17] | [18]
inactive: all other assays above

CC(C)(C)c1cc(Cc2cc(C(C)(C)C)c(O)c(C(C)(C)C)c2)cc(C(C)(C)C)c1O
inactive: [16] | [15] | [3] | [4] | [5] | [6] | [7] | [8] | [9] | [10]

CC1=CC2C3C=CC(C3)C2C1C (stereo unspecified)
active: [6] 100 µM | [9] 50.6 µM | [11] 80.4 µM
not listed: [1] | [13] | [15] | [17] | [18]
inactive: all other assays above

O=C1OC(=O)c2ccc3c4c(ccc1c24)C(=O)OC3=O
not listed: [3] | [12] | [13] | [14] | [17] | [18]
inactive: all other assays above

O=S(=O)(O)CCC(F)(F)C(F)(F)C(F)(F)C(F)(F)F
not listed: [1] | [3] | [15] | [16] | [18]
inactive: all other assays above
